# MazF activator = activators of E. coli MazEF toxin-antitoxin RNase | P0AE70 | FAM/BHQ RNA-DNA oligo cleavage fluorescence, 5 h | activation, % at 20 µM | hit rate 0.32% among 350,000 | AID 504720; in the data active means activation above about 50%
# Target sequence (P0AE70 whole entry, looked up): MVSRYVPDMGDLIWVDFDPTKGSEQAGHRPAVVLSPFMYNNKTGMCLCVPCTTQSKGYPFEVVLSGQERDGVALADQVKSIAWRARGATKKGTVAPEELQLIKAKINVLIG
# BoNT A protease = inhibitors of Botulinum neurotoxin A light chain protease; inhibition, % at 10 µM; hit rate 0.17% among 360,000; multiplex microsphere protease substrate cleavage, flow cytometry
# Anthrax LF prot = blocks Bacillus anthracis lethal factor protease; P15917; multiplex microsphere protease cleavage assay, LF; inhibition, % at 10 µM; hit rate 0.12% among 360,000; AID 588501
# BoNT F protease = inhibitors of Botulinum neurotoxin F light chain protease; AID 588497; Multiplex microsphere protease cleavage assay, flow cytometry; inhibition, % at 10 µM; hit rate 0.22% among 360,000; in the data active means inhibition above about 35%, passing the limit was not always enough; inconclusive means no clear call, values can overlap the other calls
# Bead autofluor = compound fluorescence in toxin protease inhibitor counterscreen. compound autofluorescence counterscreen, microsphere flow cytometry; hits give high values. fluorescence intensity (test concentration not listed). hit rate 3.1% among 360,000. AID 624483; in the data active means fluorescence intensity above about 16000; inconclusive means no clear call, values can overlap the other calls
# Hits are given with their value; n = inactive; u = inconclusive; x = no result shown; ! = not active in a repeat. An excerpt weighted towards active compounds, which were near 3.6% of everything screened. Unless noted, no stated cut-off is given here; in the data, active means inhibition above about 30%; inconclusive means no clear call, values can overlap the other calls; inactive means below that.
SMILES,MazF activator,BoNT A protease,Anthrax LF prot,BoNT F protease,Bead autofluor
O=S(=O)(Cc1cc(Sc2ccc(Cl)cc2)nc(-c2ccccc2)n1)c1ccccc1,n,n,n,n,n
Cc1ccc2nc(C3CCN(CC(=O)N4CCCCCC4)CC3)[nH]c2c1,n,n,n,n,23345
CC(=O)Nc1ccc(S(=O)(=O)c2c(N)n(CCN3CCOCC3)c3nc4ccccc4nc23)cc1,n,n,n,n,n
CC(=O)c1c(C)n(CCc2ccc(Cl)cc2)c2ccc(O)cc12,n,n,n,u,n
COc1ccc(N2CCN(C(=O)Cc3ccc(-n4c(=O)[nH]c5ccccc5c4=O)cc3)CC2)cc1,n,n,n,n,n
CCN(CC)c1ccc(/C=N/N2CCN(Cc3cccc4ccccc34)CC2)c(O)c1,n,n,n,n,23476
CC(=O)c1ccc(NC(=O)CN2C(=O)NC3(CCc4ccccc43)C2=O)cc1 (centres undefined),n,n,n,n,n
COc1ccc(C2NC(=O)NC3=C2C(=O)CCC3)cc1 (centres undefined),n,n,n,u,n
COc1nc(N)c(S(=O)(=O)c2ccccc2C)cc1C#N,n,n,n,n,19846
Cc1ccc(S(=O)(=O)N2CCN(CC(=O)NC3CCCc4ccccc43)CC2)c(C)c1 (centres undefined),n,n,n,n,n
Cc1nnc(NC(=O)CSCc2ccccc2)s1,n,n,n,n,n
COc1ccccc1NS(=O)(=O)c1ccc(NC(C)=O)cc1,n,n,n,n,18703
CCC1=C([N+](=O)[O-])C(c2ccc3c(c2)OCO3)NC(=O)N1 (centres undefined),n,n,n,n,n
COc1ccc(Cn2nnnc2C(c2cc3cc(C)cc(C)c3[nH]c2=O)N2CCOCC2)cc1 (centres undefined),n,n,n,n,n
Cc1ccnc(OC(C(=O)O)C(OCc2ccccc2)(c2ccc(F)cc2)c2ccc(F)cc2)n1 (centres undefined),n,n,n,n,n
O=C(NCc1ccccn1)Nc1cccc(NC(=O)NCc2ccccn2)c1,n,n,n,n,22604
O=C(O)CN(c1ccccc1F)S(=O)(=O)c1ccccc1,n,u,n,n,21296
Cc1cccc(NC(=O)C(C)Sc2nc3ccccc3c(=O)n2CCCN2CCOCC2)c1 (centres undefined),n,n,n,n,18006
CN(C)C(CNC(C(=O)Nc1ccc(F)cc1)c1ccccc1)c1ccccc1 (centres undefined),n,n,n,n,n
CN(C)S(=O)(=O)c1cccc(-c2cn3cc(Cl)ccc3n2)c1,n,n,n,n,17034
Cc1ccsc1/C=C1/NC(=O)N(Cc2ccc(F)cc2)C1=O,n,n,n,n,n
COC(=O)c1ccccc1NC(=O)C1CCCCC1C(=O)O (centres undefined),n,u,n,n,23211
COc1ccc(C(=O)OC2CCN(c3ncc(C(F)(F)F)cc3Cl)CC2)cc1,n,n,n,n,n
O=C(CSc1nnc(-c2ccc(O)cc2)n1Cc1ccco1)N1CCc2ccccc2C1,n,n,n,n,16322
COc1ccccc1OC(C)C(=O)Nc1nc(-c2ccc(S(=O)(=O)N3CCOCC3)cc2)cs1 (centres undefined),n,u,n,n,23958
SMILES,MazF activator,BoNT A protease,Anthrax LF prot,BoNT F protease,Bead autofluor
Cc1c(Cl)cccc1Nc1nc(N)nc(CSc2ncccn2)n1,n,n,n,n,20532
CCCN(c1ccccc1F)S(=O)(=O)c1cc(-c2cc(C)no2)ccc1OC,n,n,n,n,n
CCOC(=O)CN(Cc1ccccc1)S(=O)(=O)c1ccc(NC(C)=O)cc1,n,n,n,n,21423
COc1cccc(-n2nnc3c(=O)n(Cc4ccc(Br)cc4)cnc32)c1,n,n,n,n,21527
CN(C)c1ccc(CNn2cnnc2SCc2ccc(F)cc2)cc1,n,n,n,n,n
Cc1ccc2c(c1)CCCN2C(=O)c1ccoc1C,n,n,n,n,21940
COc1ccccc1NC(=O)c1ccccc1NC(=O)c1cccs1,n,n,n,n,n
COc1cc(/C=C\C(=O)NCc2ccc3c(c2)cc(C)n3C)cc(OC)c1OC,n,68.2,n,n,n
Cc1cc2c(cc1S(=O)(=O)NCc1ccccc1)OCC(=O)N2,n,n,n,n,n
CC(C)C(=O)N1CCN(c2ccc(NC(=O)c3ccc4c(c3)OCCO4)cc2Cl)CC1,n,u,n,n,16164
NC(=O)c1nc(C2CCCCC2)nc2c1[nH]c(=O)n2-c1ccc(F)cc1,86,n,n,n,n
O=C(O)c1ccc(-c2cccc(Cl)c2)o1,n,u,n,n,23409
CC1=C(C(=O)Nc2ccc(C)cc2C)C(c2ccc([N+](=O)[O-])cc2)n2ncnc2N1 (centres undefined),n,n,n,n,n
Cc1cccc(NC(=O)Cn2c(=O)n3nc(CCn4nc(C)cc4C)nc3c3ccccc32)c1,n,n,n,n,21276
CCOC(=O)c1sc2nc(CC(=O)OC)nc(NCCN(CC)CC)c2c1C,n,n,n,n,18785
O=C(Nc1ccc(N2CCOCC2)nc1)c1ccc(Cl)cc1,n,n,n,n,22714
Cc1ccc(-c2nc(CS(=O)CC(=O)N3CCC4(CC3)OCCO4)c(C)o2)cc1 (centres undefined),x,n,n,n,21619
CC1CC(C)CN(C(=O)COC(=O)c2nn(C)c(=O)c3ccccc23)C1 (centres undefined),n,n,n,n,n
CC(=O)Nc1nonc1-c1nc2ccccc2n1Cc1nnc(C)o1,n,n,n,n,22950
C[C@@H]1COc2cccc(N3CCSCC3)c2S(=O)(=O)N1,x,n,n,n,n
O=C(Cc1c(C(=O)O)[nH]c2ccccc12)NCCN1CCN(c2ccccc2F)CC1,n,u,n,n,23477
COc1cccc(-c2nc3ccc(O)cc3c(=O)o2)c1,n,u,n,n,23859
CC(C)(C)C1CCC(N2CCN(c3ccccc3)CC2)CC1 (centres undefined),n,n,n,n,n
O=C(NCN1CCN(c2ccccc2F)CC1)c1ccccc1,n,n,n,n,23676
Cc1cc(OCc2nn[nH]n2)c2c(-c3ccccc3)cc(=O)oc2c1,n,n,n,n,20272
C[C@H](CO)N1C[C@H](C)[C@@H](CN(C)S(=O)(=O)c2ccc(F)cc2)OCc2cn(nn2)CCCC1=O,n,n,n,n,n
O=C(c1cc2ncc(Br)cn2n1)N1CCN(C(=O)c2ccco2)CC1,n,n,n,n,n
Nc1ncnc2c1cnn2C1CCCCC1,n,n,n,n,n
CCCC(=O)N1CCC1(C)C(=O)Nc1ccc(OC)c(OC)c1 (centres undefined),x,n,n,n,n

# Compound activity (PubChem BioAssay)
